Only a selection was taken, and hits are over-represented in it overall.
ROC1-CUL1 inh: inhibitors of human ROC1-CUL1 ubiquitin ligase activity | in vitro K48 di-Ub FRET, acceptor:donor ratio, 45 min | AID 1347404, 2020 | E3 ubiquitin-protein ligase RBX1 (Homo sapiens) + Cullin-1 (Homo sapiens), P62877+Q13616 | inhibition, % at 10 µM | 140,000 compounds, 0.6% hits; in the data active = inhibition above about 25%
Numbers without * were called inactive.

SMILES | ROC1-CUL1 inh
O=C(O)CSc1cc(NS(=O)(=O)c2ccc(Br)cc2)c2ccccc2c1O | 102.1*
O=[N+]([O-])CC(c1ccccc1Cl)c1c(-c2ccccc2)n(O)c2ccccc12 (stereo not given) | -0.8
CCOc1cc(C=C2C(=O)NC(=S)NC2=O)cc(Cl)c1OCc1ccc(C(=O)O)cc1 | 50.4*
C=CCOc1c(Br)cc(/C=C2\SC(=O)N(Cc3ccc(F)cc3)C2=O)cc1OCC | -2.2
COc1cc(OC)c(NC(=O)c2cccc(C)c2)cc1Cl | 1.7
CCN1CC=C2C(C#N)C(=N)C(C#N)(C#N)[C@H](c3ccc4c(c3)OCO4)[C@H]2C1 (stereo not given in full) | -5.0
CCCOc1ccc(C(=O)N2CCOCC2)cc1Br | 6.7
CCCCCCCCCCCCCCCCCCOc1ccc(/C=C/C(=O)O)cc1I | 5.0
CCCCCCCc1nn2c(N)c(C=C3C=C(Cl)C(=O)C(Cl)=C3)c(=O)nc2s1 | 95.2*
S=c1[nH]nc(-c2ccco2)n1-c1ccccc1 | 9.5
C/C(=N\NC(=O)c1ccccc1[N+](=O)[O-])c1ccc(N)cc1 | -0.9
CCOc1ccccc1/C=C1/C(=O)N(C2CCCCC2)C(=S)N1C | -8.6
O=C(O)CCNc1cccc2ncccc12 | 80.8*
Fc1ccc(Cn2nc(-c3ccccc3)c3oc4ccccc4c32)cc1 | 11.6
CCOc1ccccc1C(=O)NN1C(=O)C2CC=CCC2C1=O (stereo not given) | 2.7
CC1=NN(c2ccccc2)C(=O)C1N=Nc1cc(Cl)ccc1C(F)(F)F (stereo not given) | -6.7
O=C(NC1CCCC1)c1cc2nc(-c3ccc(F)cc3)cc(C(F)(F)F)n2n1 | 5.7
COc1cc(/C=C2/C(=O)NN(c3ccc(Cl)cc3)C2=O)ccc1OCc1ccc(F)cc1 | 0.2
O=C(c1sc2cc(F)ccc2c1Cl)N1CCN(c2ccccn2)CC1 | 4.1
Cc1ccc(NC(=O)/C=C/c2ccco2)cc1F | -5.9
O=C(CN1Cc2ccccc2OC(c2ccccc2F)C1)NCCCN1CCOCC1 (stereo not given) | 3.5
O=C1N(c2ccccc2)C[C@@H]2C[C@@H](/C=C/c3ccco3)N3CCC[C@@]123 | 5.3
Cc1cccc(N=C2NC(=O)C(Cc3cccc([N+](=O)[O-])c3)S2)c1 (stereo not given) | 5.7
Cc1nc(SCC(=O)Nc2ccc3c(c2)OCCO3)c2c3c(sc2n1)CCCC3 | 42.1*
Cc1cc(C(F)(F)F)n2nc(N)c(N=Nc3ccccc3)c2n1 | -0.5
SMILES | ROC1-CUL1 inh
COc1ccc(CC(=O)NC(=S)Nc2ccccc2OC)cc1 | 0.8
CC(=O)c1ccc(NC(=O)C2Cc3ccccc3CN2S(=O)(=O)c2cccs2)cc1 (stereo not given) | -7.9
Cc1ccc(Nc2nnc(-c3ccc(C)c(S(=O)(=O)NCc4ccccn4)c3)c3ccccc23)c(C)c1 | -1.6
CC(C)CCNC(=O)c1cn(CC(C)C)cc(C(=O)N2CCCCC2c2cccnc2)c1=O (stereo not given) | 13.4
CCOc1ccc(CCn2c(-c3ccc(OC)cc3)cn3c4c(=O)n(C)c(=O)n(C)c4nc23)cc1OCC | -12.7
O=C(Nc1ccc(-n2cccn2)cc1)C1CCCN1C(=O)c1ccoc1 (stereo not given) | -2.4
CC1=Nc2nc(CCCO)nn2C(c2ccc(Br)cc2)C1C(=O)Nc1cccnc1 (stereo not given) | 7.8
CCN(CC)C(=O)C1CCN(S(=O)(=O)N(C)C)CC1 | 2.5
O=C1NC(=S)N(c2ccccc2)C(=O)/C1=C/c1cc([N+](=O)[O-])c(O)cc1O | 94.5*
Cc1c(Cl)cccc1N1C(=O)/C(=C/c2cn(CC(=O)O)c3ccccc23)C(=O)NC1=S | 80.7*
CCn1c(Cc2ccccc2)nnc1SCCOc1ccccc1Cl | 2.8
O=C(N/N=C/c1cccn1-c1ccc([N+](=O)[O-])cc1)c1cccc(Br)c1 | 1.9
CC1(C)OC(=O)C(C=NCc2ccccc2)C(=O)O1 | -1.0
CCSCCOC(=O)C1C(C)=NC2=C(C(=O)CC(c3ccc(OC)c(OC)c3)C2)C1c1ccccc1OCc1ccccc1 (stereo not given) | 2.4
CCN=C1CC=C(Br)C=C(C(=O)/C=C/c2ccc(OC)c(OC)c2)C1=O | -5.6
